PubChem BioAssay AID588742 (Southern Research Specialized Biocontainment Screening …, 2011)
Screen size: about 1,800 compounds; about 410 (23%) were called active. These entries were drawn from the full list. Measured potencies and affinities stand elsewhere. Values without a mark were called inactive. The rule behind the calls is not given here.

Assay: viability of Vero cells under compound – cytotoxicity control for flavivirus capping enzyme inhibitors (AID 588742)
Conditions: cytotoxicity counter-screen; series mostly up to 40 µM; viability: at the top concentration
With `Cc1ccc(C2c3sc(=O)[nH]c3SC3C(=O)NC(=O)C32)cc1` (stereo unspecified) the “viability” value was 98.6%.
With `COc1cccc(/C=C2\SC(=S)N(NS(=O)(=O)c3ccc(C)cc3)C2=O)c1OC` the “viability” value was 86.8%.
In the case of `CC1(C)CC(=O)C(C(c2ccc(Br)cc2)C2C(=O)CC(C)(C)CC2=O)C(=O)C1`, the “viability” value is reported as 96.5%.
With `CC1=NN(Cc2ccccc2)C(=O)C1C(c1ccccc1)C(C#N)C#N` (stereo unspecified) the “viability” value was 88.9%.
In the case of `CCOc1ccccc1NC(=O)CN1C(=O)COc2ccc(S(=O)(=O)N3CCOCC3)cc21`, the “viability” value is reported as 101%.
With `Cc1cc(OCC(=O)NC2CCN(Cc3ccccc3)CC2)c2c(C)c(C)c(=O)oc2c1` the “viability” value was 101%.
For `O=C1ON=C(c2cccc([N+](=O)[O-])c2)/C1=C/c1ccc(O)cc1`, the “viability” value was 80.4%.
In the case of `O=C1/C(=C/c2ccc(C(=O)O)cc2)CCC/C1=C\c1ccc(C(=O)O)cc1`, the “viability” value is reported as 114%.
In the case of `O=C(O)c1cccc(N2C(=O)C=CC2=O)c1`, the “viability” value is reported as 107%.
For `Cc1ccc([C@H]2C(C(=O)O)=CC[C@@H](c3ccc(Cl)c(Cl)c3)N2S(=O)(=O)c2ccc(C)cc2)cc1`, the “viability” value was 84.2%.
For `O=C(COc1ccccc1/C=C\c1[nH]c(=O)[nH]c(=O)c1[N+](=O)[O-])Nc1ccccc1`, the “viability” value was 109%.
For `CCOC(=O)CC1=NN(c2ccccc2)C(=O)/C1=C\c1ccc(OC)cc1OC`, the “viability” value was 94.6%.
For `CCOC(=O)c1c2c(c(=S)n(-c3ccccc3)c1N)CCC2`, the “viability” value was 82.2%.
For `O=S(=O)(Nc1nc(-c2sccc2Cl)cs1)c1cc(Cl)ccc1Cl`, the “viability” value was 99.7%.
For `Fc1cccc(Cl)c1CNc1ccc(N2CCCC2)cc1`, the “viability” value was 84.4%.
In the case of `CCN1C(=NCc2ccccc2)N[C@@H](c2ccccc2)[C@H](C(=O)OC)[C@H]1C`, the “viability” value is reported as 97.6%.
For `O=C(Cc1ccc(Br)cc1)Nc1ccc2[nH]ncc2c1`, the “viability” value was 90.6%.
In the case of `CN(CCO)c1cc(Sc2nc3ccccc3s2)c2nonc2c1[N+](=O)[O-]`, the “viability” value is reported as 98.6%.
For `O=c1cc(-c2ccccc2)[nH]c2[nH]n(-c3ccccc3)c(=O)c12`, the “viability” value was 97%.
With `Cc1ccc(C)c(S(=O)(=O)Nc2ccccc2C(=O)Nc2ccc(S(=O)(=O)Nc3ncccn3)cc2)c1` the “viability” value was 102%.
In the case of `O=C(O)c1ccc(Cl)c(S(=O)(=O)Nc2ccccc2C(=O)Nc2ccc(Cl)cc2)c1`, the “viability” value is reported as 94.1%.
For `CC(=C\c1ccccc1)/C=C1/SC(=S)N(C(C(=O)O)C(C)C)C1=O` (stereo unspecified), the “viability” value was 99.2%.
In the case of `Cc1cc(C(=O)N/N=C/c2ccc(O)c(O)c2O)c(C)n1-c1ccccc1`, the “viability” value is reported as 85%.
In the case of `Oc1ccc(/C=N/N2CCCCC2)c(O)c1O`, the “viability” value is reported as 96%.
For `Oc1cccc(/C=N/N=C/c2cccc(O)c2O)c1O`, the “viability” value was 86.5%.
For `CCN(CC)S(=O)(=O)c1cccc(C(=O)N/N=C/c2ccc(O)c(O)c2O)c1`, the “viability” value was 99.8%.
With `O=C1N=c2ccccc2=C1c1sc(=S)n(NC(=O)c2cccc(O)c2)c1O` the “viability” value was 99.3%.
For `CC1=NN(c2ccc(C)cc2C)C(=O)C1C(c1ccccc1)C1C(=O)N(c2ccc(C)cc2C)N=C1C` (stereo unspecified), the “viability” value was 92.2%.
With `O=C(O)c1ccccc1-c1ccccc1C(=O)Nc1ccc2c(c1)oc(=O)c1ccccc12` the “viability” value was 108%.
In the case of `Cc1cc(C)c(C(=O)COc2cccnc2[N+](=O)[O-])cc1C`, the “viability” value is reported as 99%.
In the case of `Nc1scc2c(C(=O)N/N=C/c3ccc(Cl)cc3)nn(-c3ccccc3)c(=O)c12`, the “viability” value is reported as 94%.
With `COc1ccc(/C=N/NC(=O)c2nn(-c3ccccc3)c(=O)c3c(N)scc23)cc1` the “viability” value was 94%.
With `Cc1[nH]c(=O)c(C#N)c(C)c1CCC(=O)Nc1cc(S(C)(=O)=O)ccc1Cl` the “viability” value was 105%.
For `N#Cc1c([N+](=O)[O-])cc([N+](=O)[O-])cc1S(=O)(=O)Cc1ccccc1`, the “viability” value was 96.8%.
In the case of `CSc1nc(SCC(=O)O)c2sc3nc(-c4ccccc4)c4c(c3c2n1)CCC4`, the “viability” value is reported as 95.7%.
In the case of `CCCS(=O)(=O)c1nc(S(=O)(=O)c2ccc(C)cc2)c(N2CCC(O)CC2)s1`, the “viability” value is reported as 103%.
In the case of `O=C(O)c1cccc2c1C(=O)c1ccc(-c3ccc(F)cc3OCc3ccccc3)cc1S2(=O)=O`, the “viability” value is reported as 109%.
With `Cc1nc(N2C(=O)C(=O)/C(=C(/O)c3ccccc3)C2c2ccco2)sc1C` (stereo unspecified) the “viability” value was 85%.
In the case of `CCCOc1ccc(/C=C2/C(=O)ON=C2C)cc1OCC`, the “viability” value is reported as 105%.
In the case of `C=CCOc1ccc(/C=C2/C(=O)ON=C2C)cc1OCC`, the “viability” value is reported as 102%.
With `CCc1cc(=O)oc2cc(OCC(=O)NCCCn3ccnc3)c(Cl)cc12` the “viability” value was 98.5%.
For `CC1(C)CC(=O)C(=Cc2cn(CCC#N)nc2-c2ccc(F)cc2)C(=O)C1`, the “viability” value was 105%.
With `CCOc1cc(/C=C2\NC(=O)NC2=O)cc([N+](=O)[O-])c1O` the “viability” value was 112%.
For `COc1ccc2c(c1)Cc1cc(NC(=O)c3ccccc3-c3ccccc3C(=O)O)ccc1-2`, the “viability” value was 95.3%.
In the case of `COc1ccccc1NC(=O)NNC(=O)c1cc2ccccc2cc1O`, the “viability” value is reported as 84.9%.
In the case of `O=C(NCCCl)NNC(=O)c1cc2ccccc2cc1O`, the “viability” value is reported as 94.7%.
With `COc1ccc(NC(=O)Nc2c(O)ccc3ccccc23)cc1` the “viability” value was 94.1%.
With `O=C1c2ccccc2C(O)(c2ccccc2)N1c1ccc([N+](=O)[O-])cc1Cl` (stereo unspecified) the “viability” value was 90.8%.
In the case of `CCC1(C)Cc2c(sc3[nH]c(=O)[nH]c(=O)c23)CS1` (stereo unspecified), the “viability” value is reported as 104%.
With `CC1(C)Cc2c(sc3nc4n(-c5ccccc5)c(=O)c(CCC(=O)O)nn4c(=O)c23)CO1` the “viability” value was 108%.
In the case of `CCOc1cc(/C=N/N=C2/NC(=O)C(CC(=O)O)S2)ccc1OCc1ccccc1Cl` (stereo unspecified), the “viability” value is reported as 100%.
For `COc1ccccc1N1CCN(/N=C/c2cccc(OC)c2O)CC1`, the “viability” value was 99.3%.
For `CCOc1ccccc1CNc1ccc(O)cc1`, the “viability” value was 96.2%.
For `Oc1ccc(NCc2ccccc2OCc2ccccc2F)cc1`, the “viability” value was 97.6%.
For `COc1ccc(/C=c2\sc3nc(=O)c(C)nn3c2=O)c(OC)c1`, the “viability” value was 100%.
In the case of `CCOC(=O)c1c(/N=C/c2cccc([N+](=O)[O-])c2O)sc(C)c1C`, the “viability” value is reported as 105%.
In the case of `COC(=O)C1=CN(c2cccc(C)c2)C=C(C(=O)OC)C1c1cc(OC)c(O)c([N+](=O)[O-])c1`, the “viability” value is reported as 96.7%.
For `C=CCOC(=O)C1=C(C)N=c2s/c(=C3\C(=O)N(CC(=O)O)c4ccccc43)c(=O)n2C1c1ccc(OC)cc1` (stereo unspecified), the “viability” value was 105%.
With `Cc1ccc(S(=O)(=O)Nn2c(C)ccc2C)cc1` the “viability” value was 97.7%.
For `Cc1ccc(C(c2c(O)nc3n(c2=O)CCS3)c2c(O)nc3n(c2=O)CCS3)cc1`, the “viability” value was 97.4%.
In the case of `NS(=O)(=O)c1ccc(N=Nc2c(O)c(C(=O)O)cc3ccccc23)cc1`, the “viability” value is reported as 117%.
With `CC(=O)N1c2ccc(S(=O)(=O)N(C)CC(=O)NCc3ccc(C)cc3)cc2CC1C` (stereo unspecified) the “viability” value was 89.4%.
For `COc1cc(/C=C/c2[nH]c(=O)[nH]c(=O)c2[N+](=O)[O-])cc([N+](=O)[O-])c1O`, the “viability” value was 92.2%.
For `CCCOc1ccc(C(=O)N/N=C/c2ccc(-c3ccc(S(=O)(=O)Nc4ncccn4)cc3)o2)cc1`, the “viability” value was 97.5%.
In the case of `O=C(/C=C/Nc1ccc(S(=O)(=O)Nc2ncccn2)cc1)c1cccs1`, the “viability” value is reported as 106%.
In the case of `O=C1NN(c2ccccc2)C(=O)/C1=C/c1ccc(-c2ccc(C(=O)O)cc2)o1`, the “viability” value is reported as 108%.
With `Nc1nc2ncc(C(=O)c3cc(Cl)cc(Cl)c3O)cc2s1` the “viability” value was 95.3%.
For `C=CCn1c(=O)c(CCC(=O)Nc2ccc(N3CCOCC3)cc2)nc2cc(C(F)(F)F)ccc21`, the “viability” value was 90.6%.
In the case of `CC1(OC(=O)c2ccco2)C(=O)C=C2C=C(C3CC3)OC=C2C1=O` (stereo unspecified), the “viability” value is reported as 96.2%.
For `C/C(=N/NC(=O)c1cc(O)c(O)c(O)c1)c1ccc([N+](=O)[O-])cc1`, the “viability” value was 99.6%.
For `O=C(CCC1CCCC1)NNC(=O)c1cc2ccccc2cc1O`, the “viability” value was 87.1%.
For `O=C(NC1CCCCC1)c1cc2ccccc2cc1O`, the “viability” value was 94.5%.
With `Cc1cc(C)c2nc(N3C(=O)C(O)=C(C(=O)c4ccco4)C3c3ccc(O)cc3)sc2c1` (stereo unspecified) the “viability” value was 96.7%.
In the case of `O=C(CNS(=O)(=O)c1ccc2ccccc2c1)OCC(=O)c1ccc(Br)s1`, the “viability” value is reported as 93.8%.
For `O=C(c1ccccc1)c1ccc(OCC(O)CN2CCN(S(=O)(=O)N3CCCCC3)CC2)cc1` (stereo unspecified), the “viability” value was 87.1%.
In the case of `CC(C)c1ccc(Nc2ccc(C(=O)O)cc2[N+](=O)[O-])cc1`, the “viability” value is reported as 101%.
In the case of `CCc1nnc(N/N=C/c2ccc(N3CCC(C)CC3)c([N+](=O)[O-])c2)n1N`, the “viability” value is reported as 89.8%.
With `COc1ccc(C2CC(c3ccccc3)=NN2c2ccc(Cl)c(C(=O)O)c2)cc1` (stereo unspecified) the “viability” value was 91.2%.
In the case of `O=C(CCN1C(=O)/C(=C\C=C\c2ccccc2)SC1=S)Nc1ccccc1C(=O)O`, the “viability” value is reported as 95.4%.
For `O=C1CCC/C(=N/Nc2ccc(Cl)cc2)C1`, the “viability” value was 89.1%.
For `COc1cc(C2C(C#N)=C(N)OC3=C2C(=O)CC(C)(C)C3)c([N+](=O)[O-])cc1OC` (stereo unspecified), the “viability” value was 108%.
In the case of `Cc1[nH]c2ccccc2c1C1=CC(=O)C=CC1=O`, the “viability” value is reported as 89.9%.
In the case of `COc1ccc2c([N+](=O)[O-])c(Cl)[nH]c2c1`, the “viability” value is reported as 104%.
With `CC(=O)N1CCN(c2ccc(NCc3ccc(Br)o3)cc2)CC1` the “viability” value was 106%.
For `Cc1nc2nc(-c3cccs3)cn2nc1C`, the “viability” value was 95.6%.
With `CCCCCCCC1=NN(c2ccc(S(=O)(=O)O)cc2)C(=O)C1N=O` (stereo unspecified) the “viability” value was 100%.
In the case of `COC(=O)c1ccc(N2NC(=O)/C(=C/c3ccc(OC)c(OC)c3)C2=O)cc1`, the “viability” value is reported as 98.2%.
In the case of `O=C1NN(c2ccccc2)C(=O)/C1=C\c1cccc(OC(=O)c2cccs2)c1`, the “viability” value is reported as 103%.
For `CN=c1scc(C)n1/N=C/c1ccc(O)c(O)c1O`, the “viability” value was 95.4%.
In the case of `Cc1nc2ccccc2c(=O)n1/N=C/c1ccc(O)c(O)c1O`, the “viability” value is reported as 99.3%.
With `Cc1cccc(N/N=C/c2ccc(O)c(O)c2O)c1` the “viability” value was 103%.
In the case of `Oc1ccc(/C=N/N2CCOCC2)c(O)c1O`, the “viability” value is reported as 102%.
With `COCCNC(=O)Nc1ccc2nc(-c3ccco3)c(-c3ccco3)nc2c1` the “viability” value was 102%.
For `C#CCOc1ccc(/C=C2/C(=O)ON=C2C)cc1Cl`, the “viability” value was 98.1%.
For `O=C1CCNc2cc3ccccc3cc21`, the “viability” value was 83.9%.
In the case of `COc1ccc(C2C(C#N)=C(N)Oc3c2c(C)nn3-c2ccccc2)cc1Cn1nc(C)c([N+](=O)[O-])c1C` (stereo unspecified), the “viability” value is reported as 94.7%.
With `O=c1[nH]n2c(=O)c3c([nH]c2c1N=Nc1cccc(C(F)(F)F)c1)CCCC3` the “viability” value was 101% [at 20 µM].
For `O=c1oc2ccccc2c(O)c1/C=C1\C=Nc2ccccc21`, the “viability” value was 91.5%.
For `CCOc1ccc(N2C(=O)C(Cl)=C(N3CCOCC3)C2=O)cc1`, the “viability” value was 98.1%.
With `COC(=O)c1c(C)c2c(C)cc3ccccn3c-2c1C(=O)OC` the “viability” value was 101%.
With `Cc1c(CCC(=O)O)c(=O)oc2c(C)c(OCc3cc4c(cc3Cl)OCO4)ccc12` the “viability” value was 94.4%.
